This is an account of results in PubChem BioAssay (EPA / NIEHS).

Read-out in assay [1]: X-box binding protein 1 (XBP1), XBP1 (gene 7494)
As to the kind of experiment: LTEA_HepaRG_XBP1: Life Technologies and Expression Analysis (LTEA) Assay for X-box binding protein 1 (XBP1) using HepaRG (AID 2283540; active = hit-call score of the fitted dose curve at least 0.9, where 1 is the maximum; inactive = score below 0.9). As to conditions: mRNA level, 48 h; actives raise or lower the signal. In outline: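 HepaRG, 48 h exposure, 8-pt half-log CRC top 100 uM, 0.5% DMSO vehicle, duplicates. Readout: TaqMan qRT-PCR of XBP1 mRNA, housekeeping-normalised (ACTB/GAPDH/POLR2A); bidirectional fit vs DMSO baseline.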

Assay [2] is described as follows: LTEA_HepaRG_LDH_cytotoxicity: Cytotoxicity Assessment in the Life Technologies and Expression Analysis (LTEA) Assay (AID 2283563). A digest of the protocol: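 HepaRG (human liver line), 48 h exposure, 8-pt half-log series from 100 uM, 0.5% DMSO vehicle, duplicates. Read-out: LDH in spent medium. Positive-direction fit vs DMSO baseline.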
Assay [3] is described as follows: TOX21_p53_BLA_p2_viability: Viability Assessment in the Tox21 HCT-116 p53 Agonism Beta-lactamase Assay, Phase 2 (AID 2283591).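 Also: actives lower the ATP signal meaning cytotoxicity.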 In outline:
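HCT116 p53-bla cells, 4000/well, dosed after 5 h plating (217-fold dilution of DMSO stocks) and incubated 16 h at 37C. Viability taken as cellular ATP by CellTiter-Glo luminescence after 30 min RT; signal loss marks cytotoxicity.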

The target in assay [4] is Cellular tumor antigen p53 (Homo sapiens) (UniProt P04637). As to the kind of experiment: TOX21_p53_BLA_p2_ratio: Tox21 HCT-116 p53 Agonism Beta-lactamase Assay, Ratio, Phase 2 (AID 2283592). In outline: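 Readout: blue/green (460/530 nm) FRET emission ratio after 2 h CCF4-AM loading at room temperature, excitation 405 nm. HCT116 p53 bla cells, 16 h compound exposure at 37C, 5% CO2; agonist direction fitted against DMSO baseline.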
Cellular tumor antigen p53 (Homo sapiens), sequence (P04637 whole entry, looked up): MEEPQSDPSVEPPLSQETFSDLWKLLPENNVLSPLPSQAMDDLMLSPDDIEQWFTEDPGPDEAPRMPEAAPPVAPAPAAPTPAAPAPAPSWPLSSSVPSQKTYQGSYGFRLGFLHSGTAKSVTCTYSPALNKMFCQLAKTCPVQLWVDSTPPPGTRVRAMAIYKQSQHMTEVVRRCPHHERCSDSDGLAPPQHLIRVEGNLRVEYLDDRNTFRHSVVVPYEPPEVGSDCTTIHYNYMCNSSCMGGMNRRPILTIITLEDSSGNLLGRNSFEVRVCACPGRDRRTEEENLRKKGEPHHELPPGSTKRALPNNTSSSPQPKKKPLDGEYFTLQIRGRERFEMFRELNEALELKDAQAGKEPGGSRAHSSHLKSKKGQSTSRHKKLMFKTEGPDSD

Assay [5] shares this target. As to the kind of experiment: TOX21_p53_BLA_p3_ratio: Tox21 HCT-116 p53 Agonism Beta-lactamase Assay, Ratio, Phase 3 (AID 2283596). In outline: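 Cells were seeded at 4000/well, rested 5 h at 37C, then dosed with DMSO compound solutions (217-fold dilution) for 16 h. CCF4-AM substrate was loaded for 2 h at room temperature, and the 460/530 nm emission ratio was fitted for gain of signal versus DMSO.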

Assay [6] has the same target. As to the kind of experiment: TOX21_p53_BLA_p4_ratio: Tox21 HCT-116 p53 Agonism Beta-lactamase Assay, Ratio, Phase 4 (AID 2283601). In outline:
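HCT-116 p53 beta-lactamase reporter cells (4000/well) preincubated 5 h, then compound (217-fold dilution of DMSO stock) for 16 h at 37C. CCF4-AM substrate added 2 h at room temperature; 460/530 nm emission ratio fitted upward versus DMSO.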

Assay [7] is described as follows: Tanguay_ZF_120hpf_MORT_legacy: (Legacy) Oregon State University Tanguay Lab 120 Hour Post-fertilization zebrafish Assay for Mortality (AID 2283633). In outline:
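Brightfield scoring of embryo death (binary) at 24 and 120 hpf; static exposure 6–120 hpf, 28C, sealed and foil-covered. Pronase-dechorionated 5D wild-type larvae, single embryo per well. DMSO 0.64% v/v; trimethyltin chloride 5uM positive control.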

Assay [8] in a line: Tanguay_ZF_120hpf_YSE_legacy: (Legacy) Oregon State University Tanguay Lab 120 Hour Post-fertilization zebrafish Assay for Yolk Sac Edema (AID 2283634). A digest of the protocol: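 Binary brightfield scoring of yolk sac edema at 120 hpf; DMSO baseline, gain-of-signal fitting. Dechorionated 5D larvae, one per well, static exposure 6–120 hpf, 28C, 0.64% DMSO. Dead embryos not scored.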

A short description of assay [9]: Tanguay_ZF_120hpf_AXIS_legacy: (Legacy) Oregon State University Tanguay Lab 120 Hour Post-fertilization zebrafish Assay for Body Axis Malformation (AID 2283635). In outline: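 Embryos: 5D wild-type, pronase-dechorionated 4 hpf; static exposure 6–120 hpf, 28C, sealed, dark, 1 embryo/well, 0.64% DMSO. 120 hpf axis malformation scored present/absent; dead embryos excluded. Analysed as gain of signal vs DMSO.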

Assay [10] is described as follows: Tanguay_ZF_120hpf_EYE_legacy: (Legacy) Oregon State University Tanguay Lab 120 Hour Post-fertilization zebrafish Assay for Eye Malformation (AID 2283636).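 Also: binary presence or absence of eye malformation scored by brightfield in 120 hpf larvae.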 A digest of the protocol:
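5D wild-type embryos, pronase-dechorionated at 4 hpf; static exposure 6–120 hpf, 28C, dark; DMSO 0.64% final; 5uM trimethyltin chloride positive control. Binary eye-defect scoring at 120 hpf; dead embryos not scored.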

Assay [11] in a line: Tanguay_ZF_120hpf_SNOU_legacy: (Legacy) Oregon State University Tanguay Lab 120 Hour Post-fertilization zebrafish Assay for Snout Malformation (AID 2283637). In outline: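 Binary brightfield scoring of snout malformation at 120 hpf. Dechorionated 5D wild-type embryos, one per well, static exposure from 6 hpf at 28C, sealed and dark; final DMSO 0.64% (vol/vol), DMSO as baseline; 5uM trimethyltin chloride positive control.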

Assay [12] can be described thus: Tanguay_ZF_120hpf_JAW_legacy: (Legacy) Oregon State University Tanguay Lab 120 Hour Post-fertilization zebrafish Assay for Jaw Malformation (AID 2283638). A digest of the protocol: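 Binary jaw-malformation calls at 120 hpf by brightfield imaging; DMSO (0.64% v/v) = baseline. Embryos: 5D wild-type, pronase-dechorionated, one per well from 6 hpf, static exposure, 28C, sealed, dark.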

The nature of assay [13]: Tanguay_ZF_120hpf_OTIC_legacy: (Legacy) Oregon State University Tanguay Lab 120 Hour Post-fertilization zebrafish Assay for Otic Vesicle Malformation (AID 2283639). A digest of the protocol: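 Wild-type zebrafish larvae, whole-embryo exposure from early stage to 120 hpf at 28C. Binary brightfield scoring of otic vesicle morphology, fitted in the positive direction against the DMSO baseline.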

Assay [14] in a line: Tanguay_ZF_120hpf_PE_legacy: (Legacy) Oregon State University Tanguay Lab 120 Hour Post-fertilization zebrafish Assay for Pericardial Edema (AID 2283640). A digest of the protocol: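 Static waterborne exposure, 5D wild-type embryos, 28C, to 120 hpf; final DMSO 0.64% (vol/vol). Binary PE call at 120 hpf by brightfield; fitted upward vs DMSO baseline. 5uM trimethyltin chloride as positive control.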

Assay [15] is described as follows: Tanguay_ZF_120hpf_BRAI_legacy: (Legacy) Oregon State University Tanguay Lab 120 Hour Post-fertilization zebrafish Assay for Brain Malformation (AID 2283641). A digest of the protocol:
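Read-out: binary brain morphology call at 120 hpf (brightfield), fitted in gain-of-signal direction vs DMSO. Wild-type Tropical 5D embryos, static exposure, 28C, 0.64% DMSO final; 5uM trimethyltin chloride as positive control.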

A short description of assay [16]: TOX21_p53_BLA_p4_viability: Viability Assessment in the Tox21 HCT-116 p53 Agonism Beta-lactamase Assay, Phase 4 (AID 2283597).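 Also: hits lower the luminescence signal meaning cytotoxicity.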 A digest of the protocol: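 ATP content by CellTiter-Glo luminescence, 30 min RT, read after the beta-lactamase ratio step. Cells: HCT116, 4000/well, compound added after 5 h, exposure 16 h at 37C. Signal loss = reduced viability.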
In assay [17] the target is Cellular tumor antigen p53 (Homo sapiens) (UniProt P04637). Nature of the assay: TOX21_p53_BLA_p5_ratio: Tox21 HCT-116 p53 Agonism Beta-lactamase Assay, Ratio, Phase 5 (AID 2283599). In outline:
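HCT-116 p53-bla cells (4000/well) plated 5 h, dosed with compound (217-fold DMSO dilution) for 16 h at 37 C; CCF4-AM substrate 2 h at room temperature. Activity is the 460/530 nm emission ratio (405 nm excitation), fitted in gain-of-signal direction versus DMSO.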

Assay [18] is described as follows: TOX21_p53_BLA_p5_viability: Viability Assessment in the Tox21 HCT-116 p53 Agonism Beta-lactamase Assay, Phase 5 (AID 2283600). A digest of the protocol: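 ATP luminescence (CellTiter-Glo, 30 min, RT) served as the viability read-out, with loss of signal indicating cytotoxicity. Compounds in DMSO were pinned at a 217-fold dilution onto 4000 cells/well and incubated 16 h, 37C.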

Assay [19] is described as follows: TOX21_p53_BLA_p3_viability: Viability Assessment in the Tox21 HCT-116 p53 Agonism Beta-lactamase Assay, Phase 3 (AID 2283593).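 Also: cells exposed to compound for 16 h before reading.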 In outline:
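HCT116 cells, 4000/well, dosed 5 h after plating by pin transfer (217-fold dilution from DMSO stock) and incubated 16 h at 37C, 5% CO2. Viability read as ATP luminescence with CellTiter-Glo after 30 min at room temperature.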

Structures are written as SMILES. Results filed as inconclusive are left out. The source made the active and inactive calls. The calls were made as follows, unless noted: active = hit-call score of the fitted dose curve at least 0.9, where 1 is the maximum; inconclusive = response in the unintended direction; inactive = score below 0.9.

Consider `Nc1cnn(-c2ccccc2)c(=O)c1Cl`, for which the outcome in assay [1], in assay [2], in assay [3], in [4], in [5] and in [6] was inactive. Also, the result in assay [7], in assay [8], in assay [9], in assay [10], in [11] and in assay [12] was inactive. The molecule was classed as inactive in assay [13], in assay [14] and in assay [15].

Regarding `C=CCOC(=O)C(C)(C)OC(=O)c1cc(-n2c(=O)cc(C(F)(F)F)n(C)c2=O)ccc1Cl`, the call in assay [1], in assay [2], in [3], in [4], in assay [5] and in assay [16] was inactive. For the same molecule, the outcome in [17], in [6], in assay [7], in assay [8], in assay [9] and in [10] was inactive. Besides, the result in assay [11], in [12], in assay [14] and in assay [15] was inactive.

Consider `O=P(O)(O)CCCl`, for which the call in assay [1], in assay [2], in assay [4], in assay [5], in [17] and in assay [18] was inactive. Besides, the outcome in assay [6], in assay [7], in assay [8], in [9], in [10] and in assay [11] was inactive. Further, the outcome in assay [13], in [14] and in assay [15] was inactive.

With `CC(C)=CC1C(C(=O)OCc2coc(Cc3ccccc3)c2)C1(C)C` (stereo not given), the call in assay [1], in assay [2], in [7], in assay [8], in assay [9] and in [10] was inactive. Besides, the call in assay [11], in assay [12], in assay [13], in assay [14] and in assay [15] was inactive.

For the molecule `COC(=O)c1c(C(F)F)nc(C(F)(F)F)c(C2=NCCS2)c1CC(C)C`, the call in assay [1], in [2], in assay [4], in assay [5], in assay [16] and in assay [17] was inactive. Moreover, the call in [18], in assay [6], in assay [7], in assay [8], in assay [9] and in assay [11] was inactive. Besides, the call in assay [12], in assay [13], in assay [14] and in [15] was inactive.

As for `Clc1cccc(C(Cl)(Cl)Cl)n1`, the molecule was called inactive in assay [1], in assay [2], in assay [3], in assay [19], in assay [5] and in [16]. Besides, the result in [17], in assay [7], in assay [8], in assay [9], in assay [10] and in assay [11] was inactive. The molecule was called inactive in assay [12], in [13] and in assay [15].

Regarding `CC1(C)CON(Cc2ccccc2Cl)C1=O`, the outcome in assay [1], in assay [2], in assay [19], in [5], in assay [16] and in assay [17] was inactive. The molecule was called inactive in [7], in assay [8], in [10], in [11], in [12] and in assay [13]. Besides, the molecule was classed as inactive in assay [14] and in assay [15].

On to `CS(=O)(=O)c1cc(C(F)(F)F)ccc1C(=O)c1cnoc1C1CC1`, for which the outcome in assay [1], in [2], in [3], in [16], in [7] and in [8] was inactive. Moreover, the molecule was called inactive in assay [9], in assay [10], in assay [11], in [12], in [13] and in [14].

Take `CCCCOCN(C(=O)CCl)c1c(CC)cccc1CC`: the result in [1], in [2], in assay [3], in assay [4], in assay [5] and in [7] was inactive. Also, the call in [8], in assay [9], in [10], in [11], in [12] and in assay [13] was inactive. Moreover, the outcome in assay [14] and in assay [15] was inactive. For the same molecule, the AC50 is 67.9 µM (active) in assay [16] and 66 µM (active) in assay [6].

What is called AC50 is the midpoint of the concentration-response curve, whichever way the signal moves.
